# Laboratory results taken from PubChem BioAssay (NCI).
# Compounds without any hit were thinned out: in the full panel of roughly 83,000, 20% have a hit.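 For each line, cells grew in 96-well plates with the test compound present at a single concentration for 48 hours.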 A number with no mark means an inactive call. Activity calls are given as the source filed them. Rule for the calls: active = growth percent below 10; inactive = the rest.
# What was measured:
# Assay in all cases: NCI-60 one-dose screen, 48 h (100 = growth as untreated, 0 = no growth, -100 = all killed)
# Settings in all cases: 10 µM unless noted
# [1] = tested on: NCI-H23 lung
# [2] = tested on: NCI-H322M lung
# [3] = tested on: HOP-62 NSCLC
# [4] = tested on: NCI-H460 lung
# [5] = tested on: HOP-92 NSCLC
# [6] = tested on: NCI-H522 lung
# [7] = tested on: A549/ATCC NSCLC
# [8] = tested on: 786-0 renal
# [9] = tested on: COLO 205 colon
# [10] = tested on: DU-145 prostate
# [11] = tested on: K-562 leukemia
# [12] = tested on: MALME-3M melanoma
# [13] = tested on: MDA-MB-231 breast
# [14] = tested on: RXF 393 renal
# [15] = tested on: SF-268 CNS
# [16] = tested on: SF-295 CNS
# [17] = tested on: SF-539 CNS
# [18] = tested on: UACC-257 melanoma
# [19] = tested on: M14 melanoma
# [20] = tested on: HCT-15 colon
SMILES,growth [1],growth [2],growth [3],growth [4],growth [5],growth [6],growth [7],growth [8],growth [9],growth [10],growth [11],growth [12],growth [13],growth [14],growth [15],growth [16],growth [17],growth [18],growth [19],growth [20]
CCN1C(=O)N(c2ccccc2)C2Nn3c(s/c(=C4\C(=O)N(C(C)C)c5ccccc54)c3=O)=NC21 (stereo not given),104%,108%,98.5%,108%,113%,92.1%,104%,101%,111%,120%,100%,98.7%,99.4%,112%,98.7%,98.4%,100%,104%,109%,108%
CCOC(=O)C1=CN(C)C=C(C(=O)OCC)C1c1cc(Br)c(OCC)c(OC)c1,65.9%,98.6%,55.6%,34.5%,2.87% (active),52.2%,66.1%,59.9%,-59.7% (active),84%,-20.4% (active),-1.58% (active),36.8%,49.9%,73.3%,-47.3% (active),58.9%,-50% (active),-37.3% (active),14.7%
CCOC(=O)c1cc2c(n1Cc1cc(OC)cc(OC)c1)-c1oncc1CCC2,23.7%,28%,50.4%,6.91% (active),57.5%,-19.1% (active),26.6%,41.9%,-54.8% (active),15.6%,7.66% (active),8.25% (active),15.5%,18.6%,33.5%,-16.6% (active),2.3% (active),52.9%,25.3%,24.2%
Nc1ncnc(N)c1NC(=O)c1ccc(OCc2ccccc2)cc1,105%,100%,104%,107%,106%,91.3%,103%,104%,103%,111%,105%,102%,104%,107%,104%,103%,95.5%,104%,108%,99.5%
CN1C(=O)N(C)C2Nn3c(s/c(=C\c4ccc(Cl)cc4Cl)c3=O)=NC21 (stereo not given),61.8%,78.7%,73.2%,30.8%,89.5%,55.3%,51.4%,68.5%,22%,30.3%,19.5%,72.5%,55.9%,39.7%,61.1%,32.4%,36%,84.5%,21%,43.8%
COc1cc(C=C2C(=O)N(C)C(=O)N(C)C2=O)cc(CN2CCCCC2)c1O,96.6%,102%,93.1%,108%,101%,94.3%,100%,95.5%,111%,104%,96.4%,93.3%,98.1%,116%,94.1%,104%,100%,104%,102%,104%
Cc1nc2ccccc2c(/C=C/c2ccccc2)c1C(=O)/C=C/c1ccc(Cl)cc1,34.8%,50%,11.7%,-37.6% (active),46.9%,-18.9% (active),25.3%,2.52% (active),31.3%,4.72% (active),5.19% (active),40.8%,8.28% (active),-28.2% (active),44.6%,29%,26.6%,29.9%,17.1%,-13.2% (active)
CCOc1cc(Cl)c(C(C)NC(=O)c2cccc(OC)c2)cc1OCC (stereo not given),4.89% (active),127%,-11.2% (active),13.6%,-46.3% (active),-76.1% (active),17.3%,-74.9% (active),-84.8% (active),-21.7% (active),-25.7% (active),-70.4% (active),-7.72% (active),-95.8% (active),11.3%,111%,7.13% (active),-70.3% (active),-46.4% (active),3.34% (active)
Nc1n[nH]c2ccc([C@@H]3Nc4ccc5[nH]ncc5c4[C@H]4[C@H]5CCC(C5)[C@H]43)cc12,31.4%,42.7%,35.7%,3.93% (active),33.7%,-21.4% (active),18.5%,24.1%,0.265% (active),7.74% (active),9.58% (active),52.2%,11.8%,25.6%,25%,14%,-15.8% (active),69.4%,8.3% (active),16.5%
O=C(c1nc2ccccc2[nH]1)C1[C@@H](c2cccc(O)c2)C2CC3CCCCC3N2[C@@]12C(=O)Nc1cc(Cl)ccc12 (stereo not given in full),48.6%,61.6%,60.3%,13.1%,55%,51.9%,27.2%,35.2%,63.5%,43.7%,21.5%,32.1%,34.7%,1.99% (active),49.5%,37.2%,48.7%,48.9%,29.2%,40.7%
COc1c(B(O)O)cccc1-c1nc2ccc3n[nH]c(F)c3c2c2c1CCCC2,92.9%,92.6%,66.3%,47.2%,78.6%,59.4%,66%,69.5%,93.2%,77.7%,92.9%,119%,28.9%,24.1%,50.5%,80%,25.1%,121%,104%,85.3%
O=C1/C(=C/c2ccc(O)cc2)COc2ccc(O)c(O)c21,35.9%,79%,51.5%,8.73% (active),52.7%,-47.7% (active),34.5%,25.4%,91.8%,17%,4.59% (active),-6.72% (active),20.2%,9.98% (active),24.5%,95.6%,-13.7% (active),63.2%,64.7%,-29.3% (active)
O=C(N/N=C/c1ccccc1Cl)C(=O)Nc1cccc(C(F)(F)F)c1,105%,108%,106%,99.4%,92.2%,105%,88.8%,103%,113%,101%,85.3%,111%,99.3%,97.9%,105%,87.7%,102%,103%,105%,97.1%
